# The sample as a whole holds a higher share of the strongest signals than the screen did.
# B1: BabA (Helicobacter pylori), O52269_HELPY (protein)
# chain: AEDDGFYMSAGYQIGEAAQMVKNTKGIQELSDNYENLSNLLTRYSTLNTLIKLSADPSAVNAARENLGASAKNLIGDTKNSPAYQAVLLAINAAVGFWNVVGYVTQCGGNANGQKSTSSTTIFNNEPGYRSTSITCSLNGHMPGYYGPMSIENFKKLNEAYQILQTALKNGLPALKENNGTVNVTYSYTCSGEGNDNCSLQTTGVTNQNNGTKTETQTIDGKSVTTTISSKVVDSQ
# Assays:
# Experiment in all cases: glycan array binding signal (z-score within array); higher = stronger binding
# Settings in all cases: glycan notation: IUPAC condensed, linker removed
# [1] = target: Fuc(a1-2)Gal(b1-3)GlcNAc(b1-2)Man(a1-3)[Fuc(a1-2)Gal(b1-3)GlcNAc(b1-2)Man(a1-6)]Man(b1-4)GlcNAc(b1-4)[Fuc(a1-6)]GlcNAc
# In short: (§1)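 The binding signal is a Z-score computed within each array and averaged over linkers. Arrays of the same protein sequence at different concentrations or buffers were also averaged together. Data originate from 3228 arrays in the Consortium for Functional Glycomics database, kept only where the protein sequence was available.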
# [2] = target: Fuc(a1-2)Gal(b1-4)Fuc(a1-3)]GlcNAc(b1-2)Man(a1-3)[Fuc(a1-2)Gal(b1-4)[Fuc(a1-3)]GlcNAc(b1-2)Man(a1-6)]Man(b1-4)GlcNAc(b1-4)GlcNAc
# In short: as §1
# Fuc(a1-2)Gal(b1-4)Glc6S = target: Fuc(a1-2)Gal(b1-4)Glc6S
# In short: as §1
# [3] = target: Fuc(a1-2)Gal(b1-4)GlcNAc(b1-3)[Fuc(a1-3)[Gal(b1-4)]GlcNAc(b1-6)]Gal(b1-4)Glc
# In short: as §1
# [4] = target: Fuc(a1-2)[Gal(a1-3)]Gal(b1-4)GlcNAc(b1-2)Man(a1-3)[Fuc(a1-2)[Gal(a1-3)]Gal(b1-4)GlcNAc(b1-2)Man(a1-6)]Man(b1-4)GlcNAc(b1-4)[Fuc(a1-6)]GlcNAc
# In short: as §1
# [5] = target: Fuc(a1-2)[GalNAc(a1-3)]Gal(b1-4)GlcNAc(b1-3)Gal(b1-4)GlcNAc(b1-3)Gal(b1-4)GlcNAc
# In short: as §1
# [6] = target: Fuc(a1-3)[Gal(b1-4)]GlcNAc(b1-6)[Gal(b1-3)GlcNAc(b1-3)]Gal(b1-4)Glc
# In short: as §1
# [7] = target: Fuc(a1-3)[GalNAc(b1-4)]GlcNAc6S
# In short: as §1
# [8] = target: Gal(b1-3)Gal(b1-4)GlcNAc(b1-2)Man(a1-3)[Gal(b1-3)Gal(b1-4)GlcNAc(b1-2)Man(a1-6)]Man(b1-4)GlcNAc(b1-4)GlcNAc
# In short: as §1
# [9] = target: Gal(b1-3)GalNAc(b1-4)[Neu5Ac(a2-3)]Gal(b1-4)Glc
# In short: as §1
# [10] = target: Gal(b1-3)GlcNAc(b1-3)Gal(b1-4)GlcNAc
# In short: as §1
# Gal(b1-4)Glc6S = target: Gal(b1-4)Glc6S
# In short: as §1
# [11] = target: Gal(b1-4)GlcNAc(b1-2)Man(a1-3)[Gal(b1-4)GlcNAc(b1-2)Man(a1-6)]Man(b1-4)GlcNAc(b1-4)GlcNAc
# In short: as §1
# [12] = target: Gal(b1-4)GlcNAc(b1-2)Man(a1-3)[Gal(b1-4)GlcNAc(b1-2)Man(a1-6)]Man(b1-4)GlcNAc(b1-4)[Fuc(a1-6)]GlcNAc
# In short: as §1
# [13] = target: Gal(b1-4)GlcNAc(b1-3)Gal(b1-4)Glc
# In short: as §1
# [14] = target: Gal(b1-4)GlcNAc(b1-3)Gal(b1-4)GlcNAc(b1-2)Man(a1-3)[Gal(b1-4)GlcNAc(b1-3)Gal(b1-4)GlcNAc(b1-2)Man(a1-6)]Man(b1-4)GlcNAc(b1-4)GlcNAc
# In short: as §1
# [15] = target: Gal(b1-4)GlcNAc(b1-3)Gal(b1-4)GlcNAc(b1-3)Gal(b1-4)GlcNAc(b1-2)Man(a1-3)[Gal(b1-4)GlcNAc(b1-3)Gal(b1-4)GlcNAc(b1-3)Gal(b1-4)GlcNAc(b1-2)Man(a1-6)]Man(b1-4)GlcNAc(b1-4)GlcNAc
# In short: as §1
# [16] = target: Gal(b1-4)GlcNAc(b1-3)Gal(b1-4)GlcNAc(b1-3)Gal(b1-4)GlcNAc(b1-2)Man(a1-3)[Gal(b1-4)GlcNAc(b1-3)Gal(b1-4)GlcNAc(b1-3)Gal(b1-4)GlcNAc(b1-2)Man(a1-6)]Man(b1-4)GlcNAc(b1-4)[Fuc(a1-6)]GlcNAc
# In short: as §1
# [17] = target: Gal(b1-4)GlcNAc(b1-3)Gal(b1-4)GlcNAc(b1-3)Gal(b1-4)GlcNAc(b1-2)[Gal(b1-4)GlcNAc(b1-3)Gal(b1-4)GlcNAc(b1-3)Gal(b1-4)GlcNAc(b1-6)]Man(a1-6)[Gal(b1-4)GlcNAc(b1-3)Gal(b1-4)GlcNAc(b1-3)Gal(b1-4)GlcNAc(b1-2)Man(a1-3)]Man(b1-4)GlcNAc(b1-4)[Fuc(a1-6)]GlcNAc
# In short: as §1
# [18] = target: Gal(b1-4)GlcNAc(b1-3)Gal(b1-4)GlcNAc(b1-3)Gal(b1-4)GlcNAc(b1-3)Gal(b1-4)GlcNAc(b1-3)Gal(b1-4)GlcNAc(b1-2)Man(a1-3)[Gal(b1-4)GlcNAc(b1-3)Gal(b1-4)GlcNAc(b1-3)Gal(b1-4)GlcNAc(b1-3)Gal(b1-4)GlcNAc(b1-3)Gal(b1-4)GlcNAc(b1-2)Man(a1-6)]Man(b1-4)GlcNAc(b1-4)GlcNAc
# In short: as §1
# [19] = target: Gal(b1-4)GlcNAc(b1-3)Gal(b1-4)GlcNAc(b1-3)[Gal(b1-4)GlcNAc(b1-3)Gal(b1-4)GlcNAc(b1-6)]GalNAc
# In short: as §1
# [20] = target: Gal(b1-4)GlcNAc(b1-6)[Gal(b1-4)GlcNAc(b1-3)]GalNAc
# In short: as §1
# Gal3S4S(b1-4)GlcNAc = target: Gal3S4S(b1-4)GlcNAc
# In short: as §1
# Gal4S(b1-4)GlcNAc = target: Gal4S(b1-4)GlcNAc
# In short: as §1
# [21] = target: GalNAc(a1-3)GalNAc(b1-3)Gal(a1-4)Gal(b1-4)Glc
# In short: as §1
# GalNAc(b1-3)GalNAc = target: GalNAc(b1-3)GalNAc
# In short: as §1
binder,measurement,setting,value
B1,glycan array binding signal (z-score),[1],-0.237
same,glycan array binding signal (z-score),[2],3.3
same,glycan array binding signal (z-score),Fuc(a1-2)Gal(b1-4)Glc6S,0.321
same,glycan array binding signal (z-score),[3],-0.3
same,glycan array binding signal (z-score),[4],-0.046
same,glycan array binding signal (z-score),[5],-0.054
same,glycan array binding signal (z-score),[6],0.017
same,glycan array binding signal (z-score),[7],-0.664
same,glycan array binding signal (z-score),[8],0.28
same,glycan array binding signal (z-score),[9],0.035
same,glycan array binding signal (z-score),[10],-0.811
same,glycan array binding signal (z-score),Gal(b1-4)Glc6S,-0.359
same,glycan array binding signal (z-score),[11],-0.732
same,glycan array binding signal (z-score),[12],0.092
same,glycan array binding signal (z-score),[13],-0.535
same,glycan array binding signal (z-score),[14],4.08
same,glycan array binding signal (z-score),[15],4
same,glycan array binding signal (z-score),[16],2.03
same,glycan array binding signal (z-score),[17],2.31
same,glycan array binding signal (z-score),[18],3.86
same,glycan array binding signal (z-score),[19],4.39
same,glycan array binding signal (z-score),[20],-0.568
same,glycan array binding signal (z-score),Gal3S4S(b1-4)GlcNAc,0.144
same,glycan array binding signal (z-score),Gal4S(b1-4)GlcNAc,0.875
same,glycan array binding signal (z-score),[21],-0.709
same,glycan array binding signal (z-score),GalNAc(b1-3)GalNAc,-0.807

# Reference: the supplement of paper PMC8728848
